Assay results from PubChem BioAssay AID1159580 (chemical genetic matrix, 2015).
Out of some 5,500 compounds screened, about 2,000 (36%) were called active. Inconclusive results (about 18%) are left out. Rule as the data show it: active = normalized growth mostly below about 0.91 (no sharp cut-off); inconclusive = no clear call, values can overlap the other calls; inactive = mostly above about 0.92. This is one part of the list.

Test: chemical genetic growth profiling, strain panel (AID 1159580);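 also: tested at 20 µM; growth read once vehicle control cultures reached saturation at 30 °C; 1 = growth at the plate median or of vehicle wells; lower values mean less growth of the strain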
Settings: S. cerevisiae deletion strains, growth OD

Measured: normalized growth

CCOc1ccc(NC(=O)CC(C)O)cc1 (centres undefined)
inactive: locus YHR030C, strain SLT2, stronger effect = lower value 1.02 | locus YHR079C, strain IRE1, stronger effect = lower value 1.02 | locus YJL095W, strain BCK1, stronger effect = lower value 1.02 | locus YJR066W, strain TOR1, stronger effect = lower value 0.94 | locus YLR113W, strain HOG1, stronger effect = lower value 1.06 | locus YNL183C, strain NPR1, stronger effect = lower value 0.939 | locus YOR231W, strain MKK1, stronger effect = lower value 1.01 | locus YPL256C, strain CLN2, stronger effect = lower value 1.01

O=C(Cc1ccccc1)NO
inactive: locus YAL021C, strain ccr4, stronger effect = lower value 0.981 | locus YAL026C, strain drs2, stronger effect = lower value 0.983 | locus YAL030W, strain snc1, stronger effect = lower value 0.995 | locus YBL061C, strain skt5, stronger effect = lower value 0.957 | locus YBR009C, strain hhf1, stronger effect = lower value 0.993 | locus YBR023C, strain chs3, stronger effect = lower value 0.978 | locus YBR171W, strain sec66, stronger effect = lower value 0.96 | locus YBR231C, strain swc5, stronger effect = lower value 0.974 | locus YBR279W, strain paf1, stronger effect = lower value 0.976 | locus YCL011C, strain gbp2, stronger effect = lower value 0.978 | locus YCL016C, strain dcc1, stronger effect = lower value 0.96 | locus YCL061C, strain MRC1, stronger effect = lower value 0.975 | locus YCL069W, strain vba3, stronger effect = lower value 0.979 | locus YCR088W, strain abp1, stronger effect = lower value 0.978 | locus YDL005C, strain med2, stronger effect = lower value 0.956 | locus YDL040C, strain nat1, stronger effect = lower value 0.975 | locus YDR001C, strain nth1, stronger effect = lower value 0.972 | locus YDR069C, strain doa4, stronger effect = lower value 0.953 | locus YDR137W, strain rgp1, stronger effect = lower value 0.976 | locus YDR159W, strain sac3, stronger effect = lower value 0.964 | locus YDR195W, strain ref2 0.953 | locus YDR297W, strain sur2, stronger effect = lower value 0.987 | locus YDR334W, strain swr1, stronger effect = lower value 1.01 | locus YDR335W, strain msn5, stronger effect = lower value 0.982 | locus YDR392W, strain spt3, stronger effect = lower value 0.993 | locus YEL003W, strain gim4, stronger effect = lower value 0.974 | locus YEL037C, strain rad23, stronger effect = lower value 0.962 | locus YEL061C, strain CIN8 (second series), stronger effect = lower value 0.989 | locus YER015W, strain faa2, stronger effect = lower value 0.98 | locus YER016W, strain bim1, stronger effect = lower value 0.982 | locus YER111C, strain swi4, stronger effect = lower value 0.985 | locus YER155C, strain BEM2 (second series), stronger effect = lower value 0.925 | locus YFR010W, strain ubp6, stronger effect = lower value 0.983 | locus YGL167C, strain pmr1, stronger effect = lower value 0.969 | locus YGL173C, strain kem1, stronger effect = lower value 0.979 | locus YGL227W, strain vid30, stronger effect = lower value 0.961 | locus YGL240W, strain doc1, stronger effect = lower value 0.995 | locus YGL253W, strain hxk2, stronger effect = lower value 0.962 | locus YHR013C, strain ard1, stronger effect = lower value 0.944 | locus YHR027C, strain rpn1, stronger effect = lower value 0.974 | locus YHR142W, strain chs7, stronger effect = lower value 0.917 | locus YJL092W, strain hpr5, stronger effect = lower value 0.99 | locus YJL095W, strain BCK1 (second series), stronger effect = lower value 0.96 | locus YJL115W, strain asf1, stronger effect = lower value 0.961 | locus YJL129C, strain trk1, stronger effect = lower value 0.954 | locus YJL154C, strain vps35, stronger effect = lower value 0.989 | locus YJL164C, strain tpk1, stronger effect = lower value 0.977 | locus YJL166W, strain qcr8, stronger effect = lower value 0.966 | locus YKL160W, strain elf1, stronger effect = lower value 0.944 | locus YKR026C, strain gcn3, stronger effect = lower value 0.973 | locus YKR091W, strain srl3, stronger effect = lower value 0.973 | locus YLL001W, strain dnm1, stronger effect = lower value 0.98 | locus YLL026W, stronger effect = lower value 0.97 | locus YLL041C, strain sdh2, stronger effect = lower value 0.976 | locus YLR027C, strain aat2, stronger effect = lower value 0.973 | locus YLR221C, strain rsa3, stronger effect = lower value 0.992 | locus YLR258W, strain gsy2, stronger effect = lower value 0.973 | locus YLR262C, strain YPT6 (second series), stronger effect = lower value 0.978 | locus YLR320W, strain mms22, stronger effect = lower value 0.952 | locus YLR342W, strain FKS1, stronger effect = lower value 0.98 | locus YLR357W, strain rsc2, stronger effect = lower value 0.938 | locus YLR370C, strain arc18, stronger effect = lower value 0.981 | locus YLR384C, strain iki3, stronger effect = lower value 0.961 | locus YML120C, strain ndi1, stronger effect = lower value 0.981 | locus YMR058W, strain fet3, stronger effect = lower value 0.984 | locus YMR125W, strain sto1, stronger effect = lower value 0.963 | locus YMR129W, stronger effect = lower value 0.973 | locus YMR205C, strain PFK2, stronger effect = lower value 0.992 | locus YMR231W, strain pep5, stronger effect = lower value 0.975 | locus YNL071W, strain lat1, stronger effect = lower value 0.965 | locus YNL209W, strain ssb2, stronger effect = lower value 0.984 | locus YNL248C, strain rpa49, stronger effect = lower value 0.95 | locus YNL322C, strain KRE1 (second series), stronger effect = lower value 0.949 | locus YNR049C, strain mso1, stronger effect = lower value 0.983 | locus YOR001W, strain rrp6, stronger effect = lower value 1 | locus YOR070C, strain gyp1, stronger effect = lower value 0.98 | locus YOR080W, strain dia2, stronger effect = lower value 0.94 | locus YOR083W, strain WHI5, stronger effect = lower value 0.928 | locus YOR106W, strain vam3, stronger effect = lower value 0.939 | locus YOR265W, strain rbl2, stronger effect = lower value 0.976 | locus YOR270C, strain vph1, stronger effect = lower value 0.936 | locus YOR290C, strain snf2, stronger effect = lower value 0.969 | locus YPL051W, strain arl3, stronger effect = lower value 0.972 | locus YPL078C, strain atp4, stronger effect = lower value 0.97 | locus YPL106C, strain sse1, stronger effect = lower value 0.949 | locus YPL240C, strain hsp82, stronger effect = lower value 0.963
